Molecules are shown by their SMILES. Structures can show the parent of a compound that is named as a salt. ± gives the standard error. The whole screen tested about 1,300 compounds, of which about 130 (10%) showed an effect of 50% or more. Shown is part of a subset that was picked to be rich in strong results.

The record followed here is the supplement of paper PMC8007513.

The assay relates to Trichoderma virens ATCC 9645. Kind of assay: growth yield (OD600) with compound + IPBC relative to untreated control; higher = less growth inhibition. To be noted: compound concentration: 100 uM, IPBC concentration: 200 ng/ml. Summed up: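 For each 96-well plate, 100 μl aliquots were prepared with Trichoderma virens ATCC 9645 spores suspended at 15,000 spores ml^−1 in potato dextrose broth. The spores had been harvested from potato dextrose agar plates after 7 days. Library compounds were present at 100 μM final, some wells also receiving a biocide at 200 ng ml^−1, and plates were grown at 30 °C with OD600 read on a BioTek EL800 at 40 h and 72 h. Reported growth, relative to the control lacking both agents, is the mean of duplicate screens.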

Consider `C[C@@H](CN1CC(=O)NC(=O)C1)N1CC(=O)NC(=O)C1` [Dexrazoxane hydrochloride] + CCCCNC(=O)OCC#CI [3-iodo-2-propynyl butylcarbamate (IPBC)], for which the growth yield amounted to 109.4 ± 0.48% (40 h) and 106 ± 4.2% (72 h).
For `Cc1ccc(C(=O)c2cc(O)c(O)c([N+](=O)[O-])c2)cc1` [Tolcapone] + CCCCNC(=O)OCC#CI [3-iodo-2-propynyl butylcarbamate (IPBC)], the growth yield reads like this: (40 h) 47.5 ± 3.3%; (72 h) 56 ± 2.7%.
For the molecule `CCN(CC)C(=O)/C(C#N)=C/c1cc(O)c(O)c([N+](=O)[O-])c1` [Entacapone] + CCCCNC(=O)OCC#CI [3-iodo-2-propynyl butylcarbamate (IPBC)], the growth yield runs as follows: (40 h) 88 ± 0.64%; (72 h) 80.4 ± 1.4%.
`NC[C@@H]1O[C@@H](O[C@H]2[C@H](O)[C@@H](O[C@H]3O[C@H](CO)[C@@H](O)[C@H](N)[C@H]3O)[C@H](N)C[C@@H]2N)[C@@H](O)[C@H](O)[C@H]1O` [Kanamycin A sulfate] + CCCCNC(=O)OCC#CI [3-iodo-2-propynyl butylcarbamate (IPBC)]: the growth yield is, setting by setting: (40 h) 87.2 ± 9.4%; (72 h) 93.4 ± 4.7%.
The like results for `c1ccc(CN(CC2=NCCN2)c2ccccc2)cc1` [Antazoline hydrochloride] + CCCCNC(=O)OCC#CI [3-iodo-2-propynyl butylcarbamate (IPBC)] were, in that order, 82.76 ± 0.79% and 94.28 ± 0.94%.
For the molecule `C#C[C@]1(O)CC[C@H]2[C@@H]3CCC4=CC(=O)CC[C@]4(C)[C@H]3CC[C@@]21C` [Ethisterone] + CCCCNC(=O)OCC#CI [3-iodo-2-propynyl butylcarbamate (IPBC)], the growth yield stood at 105 ± 2.7% (40 h) and 105 ± 3.2% (72 h).
Take `C=CCN1CCCC1CNC(=O)c1cc2nn[nH]c2cc1OC` (stereo not given) [Alizapride hydrochloride] + CCCCNC(=O)OCC#CI [3-iodo-2-propynyl butylcarbamate (IPBC)]: the growth yield is, setting by setting: (40 h) 111.5 ± 0.32%; (72 h) 107%.
For `OC(CNCC(O)C1CCc2cc(F)ccc2O1)C1CCc2cc(F)ccc2O1` (stereo not given) [Nebivolol hydrochloride] + CCCCNC(=O)OCC#CI [3-iodo-2-propynyl butylcarbamate (IPBC)], the growth yield by setting is: (40 h) 11.3 ± 4.3%; (72 h) 63.7 ± 18%.
For `NC(=O)c1cccnc1` [Nicotinamide] + CCCCNC(=O)OCC#CI [3-iodo-2-propynyl butylcarbamate (IPBC)], in that order: 106 ± 4.8% and 101.4 ± 0.94%.
`C=CC1=C(C(=O)O)N2C(=O)[C@@H](NC(=O)/C(=N\OCC(=O)O)c3csc(N)n3)[C@H]2SC1` [Cefixime] + CCCCNC(=O)OCC#CI [3-iodo-2-propynyl butylcarbamate (IPBC)]: the growth yield was 104.8 ± 0.64% (40 h) and 103% (72 h).
In the case of `Clc1cc(Cl)c(OCC#CI)cc1Cl` [Haloprogin] + CCCCNC(=O)OCC#CI [3-iodo-2-propynyl butylcarbamate (IPBC)], the growth yield runs as follows: (40 h) 5.24 ± 0.48%; (72 h) 2.83 ± 1.6%.
For `CC1=Nc2ccc(Cl)cc2S(=O)(=O)N1` [Diazoxide] + CCCCNC(=O)OCC#CI [3-iodo-2-propynyl butylcarbamate (IPBC)], the growth yield by setting is: (40 h) 97.4 ± 4%; (72 h) 100.8 ± 0.94%.
For the molecule `CC[C@H]1OC(=O)[C@H](C)[C@@H](O[C@H]2C[C@@](C)(OC)[C@@H](O)[C@H](C)O2)[C@H](C)[C@@H](O[C@@H]2O[C@H](C)C[C@H](N(C)C)[C@H]2O)[C@](C)(O)C[C@@H](C)/C(=N\OCOCCOC)[C@H](C)[C@@H](O)[C@]1(C)O` [Roxithromycin] + CCCCNC(=O)OCC#CI [3-iodo-2-propynyl butylcarbamate (IPBC)], the growth yield came out at 97.2 ± 9.5% (40 h) and 96.4 ± 4.3% (72 h).
On to `CC(C)(C(=O)O)c1ccc(C(O)CCCN2CCC(C(O)(c3ccccc3)c3ccccc3)CC2)cc1` (stereo not given) [Fexofenadine hydrochloride] + CCCCNC(=O)OCC#CI [3-iodo-2-propynyl butylcarbamate (IPBC)], for which the growth yield (40 h) amounted to 89.3 ± 5.4% and the growth yield (72 h) was 95.5 ± 7.2%.
On to `OC(c1ccccc1)(c1ccccc1)C1CCNCC1` [Azacyclonol] + CCCCNC(=O)OCC#CI [3-iodo-2-propynyl butylcarbamate (IPBC)], for which the growth yield runs as follows: (40 h) 80.06 ± 0.32%; (72 h) 91.2 ± 1.5%.
In the case of `CC(C)(C)c1ccc(C(O)CCCN2CCC(C(O)(c3ccccc3)c3ccccc3)CC2)cc1` (stereo not given) [Terfenadine] + CCCCNC(=O)OCC#CI [3-iodo-2-propynyl butylcarbamate (IPBC)], the growth yield (40 h) amounted to 47.2 ± 9.1% and the growth yield (72 h) is 90.09 ± 0.73%.
For `C[N+]12CCC(CC1)C(OC(=O)C(O)(c1ccccc1)c1ccccc1)C2` (stereo not given) [Clidinium bromide] + CCCCNC(=O)OCC#CI [3-iodo-2-propynyl butylcarbamate (IPBC)], the growth yield was 95.8 ± 11% (40 h) and 95.8 ± 6.6% (72 h).
As for `O=C(NCCN1CCOCC1)c1ccc(Cl)cc1` [Moclobemide] + CCCCNC(=O)OCC#CI [3-iodo-2-propynyl butylcarbamate (IPBC)], the growth yield stood at 81.6 ± 4.8% (40 h) and 89.7 ± 2% (72 h).
The like results for `Cc1c(N)c(=O)n(-c2ccccc2)n1C` [Ampyrone] + CCCCNC(=O)OCC#CI [3-iodo-2-propynyl butylcarbamate (IPBC)] were, in that order, 104 ± 3.8% and 105 ± 1.8%.
On to `CN(CCOc1ccc(NS(C)(=O)=O)cc1)CCc1ccc(NS(C)(=O)=O)cc1` [Dofetilide] + CCCCNC(=O)OCC#CI [3-iodo-2-propynyl butylcarbamate (IPBC)], for which the growth yield by setting is: (40 h) 88.79 ± 0.79%; (72 h) 90.3 ± 2%.
As for `CCCCCCCN(CC)CCCC(O)c1ccc(NS(C)(=O)=O)cc1` (stereo not given) [Ibutilide fumarate] + CCCCNC(=O)OCC#CI [3-iodo-2-propynyl butylcarbamate (IPBC)], the growth yield (40 h) is 85 ± 1.4% and the growth yield (72 h) is 88.1 ± 0.63%.
`CCCCc1oc2ccccc2c1C(=O)c1cc(I)c(OCCN(CC)CC)c(I)c1` [Amiodarone hydrochloride] + CCCCNC(=O)OCC#CI [3-iodo-2-propynyl butylcarbamate (IPBC)]: the growth yield runs as follows: (40 h) 2.06 ± 0.16%; (72 h) 2.41 ± 0.1%.
With `CCCCOc1cc(C(=O)NCCN(CC)CC)c2ccccc2n1` [Dibucaine] + CCCCNC(=O)OCC#CI [3-iodo-2-propynyl butylcarbamate (IPBC)], the growth yield stood at 85 ± 1.4% (40 h) and 94.18 ± 0.21% (72 h).
For `CCCCOc1cc(C(=O)OCCN(CC)CC)ccc1N` [Benoxinate hydrochloride] + CCCCNC(=O)OCC#CI [3-iodo-2-propynyl butylcarbamate (IPBC)], the growth yield reads like this: (40 h) 84.82 ± 0.64%; (72 h) 91.24 ± 0.63%.
On to `CCCCc1oc2ccc(NS(C)(=O)=O)cc2c1C(=O)c1ccc(OCCCN(CCCC)CCCC)cc1` [Dronedarone hydrochloride] + CCCCNC(=O)OCC#CI [3-iodo-2-propynyl butylcarbamate (IPBC)], for which the growth yield was 6.51 ± 0.16% (40 h) and 3.25 ± 0.32% (72 h).
`CCCCC1=NC2(CCCC2)C(=O)N1Cc1ccc(-c2ccccc2-c2nnn[nH]2)cc1` [Irbesartan] + CCCCNC(=O)OCC#CI [3-iodo-2-propynyl butylcarbamate (IPBC)]: the growth yield reads like this: (40 h) 96.6 ± 6.7%; (72 h) 95.8 ± 3.5%.
Take `NS(=O)(=O)c1cc2c(cc1Cl)N=C(CSCc1ccccc1)NS2(=O)=O` [Benzthiazide] + CCCCNC(=O)OCC#CI [3-iodo-2-propynyl butylcarbamate (IPBC)]: the growth yield reads like this: (40 h) 89.9 ± 0.32%; (72 h) 94.8 ± 1.3%.
As to `O=C(OCC(O)CO)c1ccccc1Nc1ccnc2cc(Cl)ccc12` (stereo not given) [Glafenine hydrochloride] + CCCCNC(=O)OCC#CI [3-iodo-2-propynyl butylcarbamate (IPBC)], the growth yield turned out to be 84.3 ± 2.4% (40 h) and 97.3 ± 1.3% (72 h).
Regarding `O=[N+]([O-])O[C@@H]1CO[C@H]2[C@@H]1OC[C@@H]2O` [Isosorbide mononitrate] + CCCCNC(=O)OCC#CI [3-iodo-2-propynyl butylcarbamate (IPBC)], the growth yield (40 h) was 88.2 ± 4% and the growth yield (72 h) amounted to 91.3 ± 4.1%.
As for `CCN(C(C)=O)c1cccc(-c2ccnc3c(C#N)cnn23)c1` [Zaleplon] + CCCCNC(=O)OCC#CI [3-iodo-2-propynyl butylcarbamate (IPBC)], the growth yield is 81.009 ± 1e-14% (40 h) and 88.94 ± 0.42% (72 h).
Consider `Cc1c(NC(C)C)c(=O)n(-c2ccccc2)n1C` [Isopyrin hydrochloride] + CCCCNC(=O)OCC#CI [3-iodo-2-propynyl butylcarbamate (IPBC)], for which the growth yield (40 h) amounted to 87 ± 2.5% and the growth yield (72 h) is 91.24 ± 0.63%.
Turning to `CC1(C)S[C@@H]2[C@H](NC(=O)Cc3ccccc3)C(=O)N2[C@H]1C(=O)O` [Benzylpenicillin sodium] + CCCCNC(=O)OCC#CI [3-iodo-2-propynyl butylcarbamate (IPBC)], the growth yield reads like this: (40 h) 82.1 ± 6.2%; (72 h) 97.1 ± 6.1%.
On to `CC1(C)S[C@@H]2[C@H](NC(=O)Cc3ccccc3)C(=O)N2[C@H]1C(=O)O` [Benzathine benzylpenicillin] + CCCCNC(=O)OCC#CI [3-iodo-2-propynyl butylcarbamate (IPBC)], for which the growth yield reads like this: (40 h) 102 ± 12%; (72 h) 98 ± 9.9%.
For `CCCCc1ncc(/C=C(\Cc2cccs2)C(=O)O)n1Cc1ccc(C(=O)O)cc1` [Eprosartan mesylate] + CCCCNC(=O)OCC#CI [3-iodo-2-propynyl butylcarbamate (IPBC)], the growth yield (40 h) came out at 112 ± 9.7% and the growth yield (72 h) is 109 ± 4.1%.
Turning to `COC(=O)C1=C(C)NC(C)=C(C(=O)OCC(C)C)C1c1ccccc1[N+](=O)[O-]` (stereo not given) [Nisoldipine] + CCCCNC(=O)OCC#CI [3-iodo-2-propynyl butylcarbamate (IPBC)], the growth yield was 41.3 ± 8.3% (40 h) and 34.71 ± 0.1% (72 h).
In the case of `COCCOC(=O)C1=C(C)NC(C)=C(C(=O)OC(C)C)C1c1cccc([N+](=O)[O-])c1` (stereo not given) [Nimodipine] + CCCCNC(=O)OCC#CI [3-iodo-2-propynyl butylcarbamate (IPBC)], the growth yield (40 h) is 79.7 ± 7.9% and the growth yield (72 h) amounted to 87.3 ± 1.3%.
In the case of `CCOC(=O)C1=C(C)NC(C)=C(C(=O)OC)C1c1cccc([N+](=O)[O-])c1` (stereo not given) [Nitrendipine] + CCCCNC(=O)OCC#CI [3-iodo-2-propynyl butylcarbamate (IPBC)], the growth yield was found to be 79.58 ± 0.48% (40 h) and 85.7 ± 1.1% (72 h).
Regarding `CCOC(=O)C1=C(C)NC(C)=C(C(=O)OC)C1c1cccc(Cl)c1Cl` (stereo not given) [Felodipine] + CCCCNC(=O)OCC#CI [3-iodo-2-propynyl butylcarbamate (IPBC)], the growth yield is, setting by setting: (40 h) 77.5 ± 8.3%; (72 h) 92.9 ± 1.9%.
For `COC(=O)C1=C(C)NC(C)=C(C(=O)OC)C1c1ccccc1[N+](=O)[O-]` [Nifedipine] + CCCCNC(=O)OCC#CI [3-iodo-2-propynyl butylcarbamate (IPBC)], in that order: 42.41 ± 0.16% and 55.48 ± 0.52%.
Regarding `COC(=O)C1=C(C)NC(C)=C(C(=O)OCCN(C)Cc2ccccc2)C1c1cccc([N+](=O)[O-])c1` (stereo not given) [Nicardipine hydrochloride] + CCCCNC(=O)OCC#CI [3-iodo-2-propynyl butylcarbamate (IPBC)], the growth yield (40 h) was determined as 73.1 ± 1.6% and the growth yield (72 h) is 94.7 ± 2.2%.
